# According to ChEMBL document CHEMBL3988442, “University of Dundee, Small-Polar-MMV Screening Library” (2021):
# The whole screen tested about 48,000 compounds, of which about 13,000 (27%) showed an effect of 50% or more. Some of the results follow.
# Test system: Wolbachia pipientis
# Test: Anti-Wolbachia Cell-Based Screen
# Format: functional
# Parameters: scale not given: in the data most compounds retested in dose-response had high values
# Conditions: 5 µM
row,SMILES,Percent Effect
1,CS(=O)(=O)c1ccc(-c2cc(O)cc(CCC3CCCCN3)c2)cc1 (stereo unspecified),-20.81%
2,Cc1cc(C)n(C2CN(c3nc(N)nc4c3CCCC4)C2)n1,12.27%
3,Cc1nc(COCc2cnc3n2CCN(C(=O)C2CC2)C3C)cs1 (stereo unspecified),-5.573%
4,Cc1cc(C)n(C2CCCN(C(=O)CCOc3cccc(F)c3)C2)n1 (stereo unspecified),118.8%
5,COCCN1CCCN(C(=O)c2scnc2C)CC1,111.8%
6,CCOc1ncccc1NC(=O)c1sccc1C,-6.226%
7,CN1C[C@@H](O)[C@]2(CCN(C(=O)OCc3ccccc3)C2)S1(=O)=O,96.78%
8,Cc1ccc2c(C)c(C(=O)NCc3csc(N)n3)oc2c1,24.68%
9,CC(NC(=O)NCCCc1n[nH]c(N)c1C#N)c1cccs1 (stereo unspecified),-7.784%
10,COc1c(F)cc(CN2CCCC3(CC2)CNC(=O)O3)cc1Cl (stereo unspecified),-2.576%
11,COc1c(C)cc(CNCc2ccnc(N3CCOCC3)c2)cc1C.Cl,93.56%
12,Cc1ccsc1C(=O)NCCCn1nc2ccccn2c1=O,-12.31%
13,COc1cccc(COCC(=O)NC2CCN(CC(N)=O)CC2)c1,5.2%
14,CCn1c(CN(C)C)nnc1C1CCN(Cc2cccc(C#N)c2)CC1,-18.18%
15,Nc1nccc(NCc2cc3n(n2)CCCN(C2CCCCC2)C3)n1,13.65%
16,CCc1ccc(C2COCCN2C(=O)Nc2ccc(C#N)cc2)o1 (stereo unspecified),-6.805%
17,COCCN(C)C[C@@H]1CCC[C@@H]2CN(c3ncccn3)C[C@@H]21.O=C(O)C(F)(F)F,-1.943%
18,CCN1CCC(CNC(=O)C(c2ccc(F)cc2)N(C)C)(N(C)C)CC1 (stereo unspecified),-1.923%
19,Cc1cc(C)n(CC2CN(CCOc3cccc(F)c3)CCO2)n1 (stereo unspecified),-4.27%
20,CN(CCO)Cc1nnc(C2CCN(C3CCCCC3)CC2)n1C,6.504%
21,CCNc1ncc(C(=O)N2CCOC(CCCc3ccccc3)C2)cn1 (stereo unspecified),15.39%
22,O=C(O)c1ccccc1-c1ccc(CN2CCC(CO)C2)cc1 (stereo unspecified),100.7%
23,COc1ccc(OCC(C)NS(C)(=O)=O)cc1 (stereo unspecified),-2.499%
24,COc1ccc(F)cc1S(=O)(=O)NCCn1cnc(C)cc1=O,77.48%
25,Cc1nc(C)n(CC2CCCCN2CC(=O)Nc2nncs2)n1 (stereo unspecified),-8.145%
26,CCn1cc(CN2CCN(C(=O)N3CCOCC3)CC2)cn1,3.548%

row,SMILES,Percent Effect
1,Cc1nc2c(c(=O)n1C)CN(C(=O)C1CCCN(C3CCCC3)C1)C2 (stereo unspecified),-4.359%
2,O=C(CC1CC1)N1CCC2(CC1)CN(c1ncc(F)cn1)CCO2,-18.12%
3,CN(C)C(=O)c1n[nH]c2c1CN(Cc1nccs1)CC2.O=C(O)C(F)(F)F,-9.505%
4,O=C(O)[C@@H]1CN(Cc2ccc3nsnc3c2)C[C@H]1c1cccnc1,-24.04%
5,CCOC1CCCN(C(=O)Nc2cnn(CC(F)F)c2)C1 (stereo unspecified),6.944%
6,O=C(N1CCCC1)N1CCC(c2nccn2Cc2cscn2)CC1,-4.277%
7,CC(C)(C)OC(=O)NCC(=O)NCc1ccc(Cl)s1,16.63%
8,Cc1csc(C2CCCCN2C(=O)Cn2cncn2)n1 (stereo unspecified),-6.402%
9,OC1CCN(Cc2c(-c3ccco3)[nH]c3ncccc23)CC1,97.96%
10,COC(=O)c1cccc(CNC(=O)NCCC(F)(F)F)c1,-12.97%
11,COCCCN1CC2(CCCCN2C(C)=O)CC1=O (stereo unspecified),3.783%
12,COc1ccc(CNCCc2cccc(C(N)=O)c2)cc1O,8.083%
13,O=C(c1cccn1Cc1cccs1)N1CCCC1Cn1cccn1 (stereo unspecified),4.58%
14,CC(C)n1nc(CN2CCCC2=O)c2c1CN(C(=O)c1ccc[nH]1)C2,104.5%
15,CNC(=O)CN1CCOC(c2cccc(N)n2)C1 (stereo unspecified),126.4%
16,CSc1ccc(-c2cc(CN)nc3ccnn23)cc1.Cl,95%
17,Cc1nc(C)c(CNCC2CCCn3ccnc32)s1 (stereo unspecified),-11.09%
18,CCOC(=O)C1CC2(CCOCC2)N2CCC(=O)N12 (stereo unspecified),102.8%
19,CN(C)C(=O)CCC1CCCN(Cc2cccc(-c3ccccn3)c2)C1 (stereo unspecified),9.493%
20,Cn1cc(CN2CCn3c(CNC(=O)c4cccn4C)cnc3C2)cn1.O=C(O)C(F)(F)F,-0.1323%
21,CNC(=O)CN1CCOCC2(CCCN(Cc3ccoc3)C2)C1 (stereo unspecified),84.78%
22,CC1CCCN(Cc2c(C3CC3)[nH]c3ncccc23)C1 (stereo unspecified),97.08%
23,O=C([C@H]1CCCO1)N1CCC2(CC1)Cc1ccccc1CNC2=O,-31.67%
24,CCS(=O)(=O)N1CCCn2nnc(CNC(C)=O)c2C1,115.8439%
25,CC(C)NC(=O)N1CC(=O)c2sc(NC3CCCCC3)nc2C1,121.6%
